Measurements as given in PubChem BioAssay (Tox21).
Inconclusive results are not listed. Active and inactive are the calls of the source. Unless noted, calls come from the whole dose curve.

How the values were obtained:
[1] = Nuclear factor erythroid 2-related factor 2/antioxidant responsive element (Nrf2/ARE) small molecule agonists: qHTS cell viability counter screen in human keratinocytes (AID 1919968; active = well fitted cell-killing curve with a large enough effect in the repeat runs; note: nearly all actives have a fitted effect of over 55% in size)
How it was run: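 Fluorescence read-out from CellTiter-Fluor after 1 h at 37 C. Wells held HaCaT-derived ARE-luciferase reporter cells (1,500/well) treated 23 h with DMSO-dissolved compounds. Run in the same wells as the luciferase agonist read.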

[2] = Nuclear factor erythroid 2-related factor 2/antioxidant responsive element (Nrf2/ARE) small molecule agonists: luciferase reporter gene qHTS assay in human keratinocytes (AID 1919969); note: nearly all actives have a fitted effect of over 35% in size; note: potency is the fitted concentration of half-maximal effect
[3] = biological target: Gonadotropin-releasing hormone receptor (Homo sapiens) (UniProt P30968); experiment: Human gonadotropin-releasing hormone receptor (GnRHR) small molecule agonists, calcium flux assay in GnRHR-HEK293 cells (AID 1920063); note: nearly all actives have a fitted effect of over 35% in size
Sequence of Gonadotropin-releasing hormone receptor (Homo sapiens) (P30968 whole entry, looked up): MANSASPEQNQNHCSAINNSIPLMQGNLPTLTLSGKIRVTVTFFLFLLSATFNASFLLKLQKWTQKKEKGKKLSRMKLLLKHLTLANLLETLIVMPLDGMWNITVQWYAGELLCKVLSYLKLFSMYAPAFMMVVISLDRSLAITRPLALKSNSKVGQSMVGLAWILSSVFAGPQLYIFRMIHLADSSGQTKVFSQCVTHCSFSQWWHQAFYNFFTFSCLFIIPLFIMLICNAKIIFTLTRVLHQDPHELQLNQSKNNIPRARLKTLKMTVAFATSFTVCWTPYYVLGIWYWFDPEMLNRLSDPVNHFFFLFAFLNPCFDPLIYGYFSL
How it was run: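 Calcium-dye fluorescence, Ex/Em=480/540, recorded every 1 sec over 3 min after compound addition to GnRHR-HEK293 cells. Cells had been seeded 18 hours earlier and dye-loaded for 1 hour at 37 C. Fifteen concentrations, triplicates.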

[4] = G protein-coupled receptor (GPCR) small molecule agonists, calcium flux assay: HEK293 wild type cell line counter screen (AID 1920065)
How it was run: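 Agonist mode; 18 h seeding at 37 C, 1 h dye load at 37 C; compounds pinned from DMSO, ATP as positive control; kinetic fluorescence 480/540 nm, 3 min, 1 s reads; 15 concentrations, triplicate.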

[5] = p53 small molecule agonists, cell-based qHTS assay with human liver microsomes (AID 1963577)
How it was run: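 p53RE-bla reporter cells were pre-incubated 5 h at 37 C, then treated with compounds plus human liver microsomes (0.5 mg/mL final) and NADPH (0.5 mg/mL final) for 16 h at 37 C. Beta-lactamase activity was read by LiveBLAzer fluorescence after 2 h at room temperature.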

[6] = p53 small molecule agonists, cell-based qHTS assay with rat liver microsomes (AID 1963578)
How it was run: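 p53RE-bla cells were exposed to compounds together with rat liver microsomes (0.5 mg/mL final) and NADPH (0.5 mg/mL final) for 16 h at 37 C, then read by LiveBLAzer beta-lactamase fluorescence after 2 h at room temperature.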

[7] = p53 small molecule agonists, cell-based qHTS assay with human liver microsomes: qHTS cell viability counter screen (AID 1963579); note: nearly all actives have a fitted effect of over 45% in size
How it was run: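 p53RE-bla cells (4,000/well) were pre-incubated 5 h at 37 C, then given compounds in DMSO plus human liver microsomes (0.5 mg/mL final) and NADPH (0.5 mg/mL final) for 16 h at 37 C. Viability was read by CellTiter-Glo luminescence.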

[8] = p53 small molecule agonists, cell-based qHTS assay with rat liver microsomes: qHTS cell viability counter screen (AID 1963580); note: nearly all actives have a fitted effect of over 45% in size
How it was run: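 Luminescent ATP readout (CellTiter-Glo, 30 min at room temperature) reports viability of p53RE-bla HCT-116 cells after 16 h at 37 C with test compounds under metabolic activation by rat liver microsomes and NADPH at 0.5 mg/mL final each.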

[9] = p53 small molecule agonists, cell-based qHTS assay: qHTS cell viability counter screen (AID 1963581); note: nearly all actives have a fitted effect of over 45% in size
How it was run: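 Cytotoxicity read-out: ATP-based luminescence (CellTiter-Glo, 30 min RT) measured in the same wells as the p53 reporter assay, HCT-116 p53RE-bla cells, 16 h compound exposure at 37 C.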

[10] = p53 small molecule agonists, cell-based qHTS assay (AID 1963582; active = well fitted activation curve with a large enough effect in the signal ratio in the repeat runs, not every such curve was filed as active; the % refers to the signal ratio)
How it was run: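 Fluorescence intensity read-out of a beta-lactamase reporter under a p53 response element. Cells were exposed to DMSO-dissolved compounds for 16 h at 37 C, then developed with FRET substrate for 2 h at RT.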

[11] = biological target: 5-hydroxytryptamine receptor 2A (Homo sapiens) (UniProt P28223); experiment: 5-hydroxytryptamine receptor 2A (HTR2A) small molecule agonists, cell-based qHTS assay (AID 1963587); note: nearly all actives have a fitted effect of over 30% in size
Sequence of 5-hydroxytryptamine receptor 2A (Homo sapiens) (P28223 whole entry, looked up): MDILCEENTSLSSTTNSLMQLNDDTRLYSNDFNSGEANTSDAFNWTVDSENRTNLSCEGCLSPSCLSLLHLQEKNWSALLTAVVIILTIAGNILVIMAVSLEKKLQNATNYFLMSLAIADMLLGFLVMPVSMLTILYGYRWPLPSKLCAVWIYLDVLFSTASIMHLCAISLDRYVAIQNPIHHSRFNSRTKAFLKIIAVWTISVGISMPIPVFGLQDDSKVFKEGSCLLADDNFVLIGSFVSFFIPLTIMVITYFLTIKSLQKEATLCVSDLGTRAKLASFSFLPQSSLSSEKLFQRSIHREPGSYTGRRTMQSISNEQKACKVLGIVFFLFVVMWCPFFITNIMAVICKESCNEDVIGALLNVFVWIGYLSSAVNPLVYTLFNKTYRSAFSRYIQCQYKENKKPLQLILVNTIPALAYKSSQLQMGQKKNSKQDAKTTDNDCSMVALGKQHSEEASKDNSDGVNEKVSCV
How it was run: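 HTR2A-CHO cells, plated 18 h at 37 C/5% CO2, dye-loaded 1 h at 37 C; compounds in DMSO added by pin tool (agonist mode). Intracellular calcium flux read as kinetic fluorescence on FDSS over 2 min at 1 s intervals.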

[12] = biological target: Muscarinic acetylcholine receptor M1 (Homo sapiens) (UniProt P11229); experiment: Cholinergic receptor muscarinic 1 (CHRM1) small molecule agonists, cell-based qHTS assay (AID 1963589); note: nearly all actives have a fitted effect of over 35% in size
Sequence of Muscarinic acetylcholine receptor M1 (Homo sapiens) (P11229 whole entry, looked up): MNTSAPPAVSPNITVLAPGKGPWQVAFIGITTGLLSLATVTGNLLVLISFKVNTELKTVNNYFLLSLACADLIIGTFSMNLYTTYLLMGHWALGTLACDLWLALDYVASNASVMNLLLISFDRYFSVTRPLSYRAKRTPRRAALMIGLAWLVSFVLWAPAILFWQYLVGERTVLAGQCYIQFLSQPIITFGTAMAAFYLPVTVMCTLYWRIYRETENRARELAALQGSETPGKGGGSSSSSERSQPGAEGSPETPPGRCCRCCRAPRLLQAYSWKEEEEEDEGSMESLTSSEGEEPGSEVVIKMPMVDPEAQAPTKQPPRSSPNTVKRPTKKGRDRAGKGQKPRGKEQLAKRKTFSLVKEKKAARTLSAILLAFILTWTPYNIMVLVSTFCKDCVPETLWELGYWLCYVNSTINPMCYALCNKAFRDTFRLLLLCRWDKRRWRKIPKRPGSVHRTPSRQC
How it was run: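 Calcium flux read-out: kinetic fluorescence at 1 sec intervals after pin-tool compound addition to dye-loaded CHRM1-CHO cells (human M1). Agonist mode; 15 concentrations tested in triplicate independent runs.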

[13] = cAMP Responsive Elements (CRE) small molecule agonists, cell-based qHTS assay (AID 1963590)
How it was run: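 Beta-lactamase reporter readout: LiveBLAzer B/G FRET substrate, 2 h at room temperature, added after 3 h compound treatment of CRE-bla HEK 293T cells at 37 C/5% CO2.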

[14] = biological target: Beta-2 adrenergic receptor (Homo sapiens) (UniProt P07550); experiment: Adrenergic beta2 receptor (ADRB2) small molecule antagonists, cell-based qHTS assay (AID 1963592); note: series mostly up to about 92 µM; nearly all actives have a fitted effect of over 50% in size
Sequence of Beta-2 adrenergic receptor (Homo sapiens) (P07550 whole entry, looked up): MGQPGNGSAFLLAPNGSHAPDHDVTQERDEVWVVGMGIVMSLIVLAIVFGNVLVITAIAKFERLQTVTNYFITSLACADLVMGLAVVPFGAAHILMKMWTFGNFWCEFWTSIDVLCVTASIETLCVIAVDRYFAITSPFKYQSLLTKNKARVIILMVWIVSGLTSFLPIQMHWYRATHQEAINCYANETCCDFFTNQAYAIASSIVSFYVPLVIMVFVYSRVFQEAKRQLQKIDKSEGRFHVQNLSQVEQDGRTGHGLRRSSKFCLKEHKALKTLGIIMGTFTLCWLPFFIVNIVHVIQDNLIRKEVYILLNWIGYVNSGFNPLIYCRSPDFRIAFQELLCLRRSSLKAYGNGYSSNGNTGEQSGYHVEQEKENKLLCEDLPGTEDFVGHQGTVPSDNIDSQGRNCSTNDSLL
How it was run: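 Assay format: CHO-ADRB2 cells, 18-20hr seeding at 37C/5% CO2, then compound plus 1nM isoproterenol agonist mix for 0.5hr RT. Homogeneous time-resolved fluorescence cAMP detection after 1hr, expressed as 665/615 nm ratio.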

[15] = biological target: Beta-2 adrenergic receptor (Homo sapiens) (UniProt P07550); experiment: Adrenergic beta2 receptor (ADRB2) small molecule agonists, cell-based qHTS assay (AID 1963593);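 note: CHO cells stably overexpressing human ADRB2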
How it was run: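 CHO cells stably over-expressing ADRB2 were plated overnight at 37C, then dosed with compounds plus a stimulation mix containing 100uM IBMX and 25uM Ro-20-1724 for 0.5hr at room temperature. cAMP was measured by HTRF competition, 1hr.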

[16] = biological target: D(2) dopamine receptor (Homo sapiens) (UniProt P14416); experiment: Dopamine D2 receptor (DRD2) small molecule agonists, cell-based qHTS assay (AID 1963594); note: nearly all actives have a fitted effect of over 35% in size; note: potency is the fitted concentration of half-maximal effect
Sequence of D(2) dopamine receptor (Homo sapiens) (P14416 whole entry, looked up): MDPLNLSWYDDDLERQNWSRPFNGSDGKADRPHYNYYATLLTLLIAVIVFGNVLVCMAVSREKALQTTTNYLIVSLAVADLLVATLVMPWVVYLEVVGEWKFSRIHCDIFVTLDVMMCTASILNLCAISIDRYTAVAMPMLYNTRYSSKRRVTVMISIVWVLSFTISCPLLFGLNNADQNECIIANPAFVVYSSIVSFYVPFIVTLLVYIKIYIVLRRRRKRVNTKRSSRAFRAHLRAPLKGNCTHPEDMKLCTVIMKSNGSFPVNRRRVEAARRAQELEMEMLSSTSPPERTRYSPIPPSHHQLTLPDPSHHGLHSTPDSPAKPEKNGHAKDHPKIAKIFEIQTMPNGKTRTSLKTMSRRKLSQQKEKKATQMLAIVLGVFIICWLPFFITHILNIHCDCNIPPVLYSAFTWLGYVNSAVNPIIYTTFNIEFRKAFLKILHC
How it was run: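 HEK293 cells stably expressing DRD2 were cultured 24 h at 37 C, then given Ro20-1724 (0.1 mM final) and compounds for 10 min at room temperature. NKH477 (200nM) was then added for 30 min. cAMP was read by HTRF.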

[17] = biological target: D(2) dopamine receptor (Homo sapiens) (UniProt P14416); experiment: Dopamine D2 receptor (DRD2) small molecule antagonists, cell-based qHTS assay (AID 1963595; active = well fitted inhibition curve with a large enough effect in the signal ratio in the repeat runs, with a control signal flat; the % refers to the signal ratio)
How it was run: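 Antagonism was scored as restored cAMP in HEK293-DRD2 cells. These cells were stimulated with 200 nM NKH477 and 12 nM quinpirole for 30 min at room temperature, in the presence of 0.1 mM Ro20-1724.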

[18] = cAMP Responsive Elements (CRE) small molecule antagonists, cell-based qHTS assay (AID 1963591; active = well fitted inhibition curve with a large enough effect in the signal ratio in the repeat runs, not every such curve was filed as active; the % refers to the signal ratio)
How it was run: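 HEK293T CRE-bla; 18 h preincubation; compound pin-transfer; NKH477 0.25 uM final, 3 h, 37 C; LiveBLAzer FRET substrate 2 h RT.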

[19] = biological target: Muscarinic acetylcholine receptor M1 (Homo sapiens) (UniProt P11229); experiment: Cholinergic receptor muscarinic 1 (CHRM1) small molecule antagonists, cell-based qHTS assay (AID 1963588); note: nearly all actives have a fitted effect of over 40% in size
How it was run: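 Compounds were tested at 15 concentrations in three independent runs. Dye-loaded CHRM1-CHO cells were exposed 5 min at room temperature before stimulation by acetylcholine added at 50nM. Intracellular calcium was read kinetically on FDSS for 3 min.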

Measured: Potency

Cc1c(C)n(CCN(C)C)c2ccc(C(=O)OCCN(C)C)cc12
active: [2] 29.8 µM
not listed: [18] | [19]
inactive: all other assays above

Nc1nc2c(ncn2COC(CO)CO)c(=O)[nH]1
active: [16] 1.14 µM
not listed: [11] | [12] | [19]
inactive: all other assays above

COc1cccc([C@H](O)C2CCN(CCc3ccc(F)cc3)CC2)c1OC
not listed: [11] | [13] | [15] | [16]
inactive: all other assays above

O=C1c2ccccc2C(=O)C1c1ccccc1
not listed: [11] | [12] | [19]
inactive: all other assays above
